Test [1] in a line: ATG_PXRE_CIS: Attagene CIS-FACTORIAL HepG2 Assay for human Pregnane X Receptor Element (PXRE) (AID 2282957). As to conditions: HepG2 Attagene CIS-FACTORIAL PXRE reporter, mRNA; actives raise or lower the signal. Put shortly: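 Using HepG2 transfected with multiple reporter transcription units, endogenous factor-driven transcription was scored as reporter mRNA after 24 h exposure.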

A short description of test [2]: ATG_RORE_CIS: Attagene CIS-FACTORIAL HepG2 Assay for human RAR-related Orphan Receptor Element (RORE) (AID 2282959). As to conditions: HepG2 Attagene cis-factorial RORE reporter, mRNA; actives raise or lower the signal. In a few lines: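 Endogenous factor activity at a cis response element is read as reporter transcript levels in HepG2 cells, 24 h post-dose. Transcripts are quantified by RT-PCR with capillary electrophoresis, and data fitted in both directions against DMSO.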

A short description of test [3]: ATG_Sox_CIS: Attagene CIS-FACTORIAL HepG2 Assay for human SRY-box transcription factor (SOX) (AID 2282960). To be noted: HepG2 Attagene cis-factorial SOX reporter, mRNA; actives raise or lower the signal. Put shortly:
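Measures mRNA induction of a SOX1-associated reporter in HepG2 after 24 h dosing. Fluorescently labelled RT-PCR fragments are separated by capillary electrophoresis, and gain or loss relative to DMSO control is fitted.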

In test [4] the target is Transcription factor Sp1 (Homo sapiens) (UniProt P08047). Put plainly: ATG_Sp1_CIS: Attagene CIS-FACTORIAL HepG2 Assay for human Specificity Protein 1 (Sp1) (AID 2282961). To be noted: HepG2 Sp1 cis-reporter transcription, actives raise or lower the signal. In a few lines: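 Cells: HepG2, transiently transfected with cis-regulated multiplexed reporters. Exposure: 24 h. Detection: reporter transcripts amplified, fluorescently labeled, restriction-digested and sized by capillary electrophoresis. Analysis: bidirectional fit relative to DMSO.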

The nature of test [5]: ATG_SREBP_CIS: Attagene CIS-FACTORIAL HepG2 Assay for human Sterol Regulatory Element Binding (SREBP) (AID 2282962). To be noted: HepG2 Attagene cis-factorial SREBP reporter, mRNA; actives raise or lower the signal. In a few lines: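 Endogenous factor activity is measured in HepG2 through multiplexed reporter units under cis-element control. Following a 24 h incubation, reporter transcripts are reverse-transcribed, PCR-amplified and sized by capillary electrophoresis; activity is fitted in both directions relative to DMSO.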

In test [6] the target is Signal transducer and activator of transcription 3 (Homo sapiens) (UniProt P40763). The test can be described thus: ATG_STAT3_CIS: Attagene CIS-FACTORIAL HepG2 Assay for human Signal Transducer and Activator of Transcription 3 (STAT3) (AID 2282963). As to conditions: HepG2, Attagene cis-factorial STAT3 reporter transcription; actives raise or lower the signal. In a few lines: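 Readout is reporter transcript quantified by RT-PCR and capillary electrophoresis, with 6-FAM primer extension and HpaI digestion. Total RNA is taken 24 h after dosing transiently transfected HepG2 carrying cis-regulated reporter units. Bidirectional fit against DMSO.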

Test [7] can be described thus: ATG_TA_CIS: Attagene CIS-FACTORIAL HepG2 Assay for human TA Basal Promoter (AID 2282964). To be noted: HepG2 Attagene CIS-factorial TA basal promoter reporter; actives raise or lower the signal. In a few lines: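 Cis-factorial format in HepG2: reporters report endogenous factors, not chimeric Gal4 fusions. After 24 h treatment, reporter transcripts were measured by RT-PCR-capillary electrophoresis fluorescence, analysed bidirectionally versus DMSO.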

A short description of test [8]: ATG_TCF_b_cat_CIS: Attagene CIS-FACTORIAL HepG2 Assay for human T-Cell-Factor with beta-catenin (TCF/b-cat) (AID 2282965). To be noted: HepG2 TCF/beta-catenin cis-reporter transcription, actives raise or lower the signal. Put shortly: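 Endogenous transcription factor activity is captured through cis-promoter reporter constructs transiently introduced into human HepG2 liver cells. Induced reporter mRNA is measured after 24 h and fitted bidirectionally relative to DMSO.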

A short description of test [9]: ATG_TAL_CIS: Attagene CIS-FACTORIAL HepG2 Assay for human TAL Basal Promoter (AID 2282966).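 Note: background control endpoint measuring basal TAL promoter reporter mRNA not a specific factor.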 As to conditions: HepG2 Attagene cis-factorial TAL promoter reporter; actives raise or lower the signal. In a few lines: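 After 24 hours of chemical exposure, transfected HepG2 cells yielded RNA that was converted to 6-FAM-labelled, HpaI-digested reporter fragments for capillary electrophoresis. Values derive from bidirectional fitting against DMSO controls.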

A short description of test [10]: ATG_TGFb_CIS: Attagene CIS-FACTORIAL HepG2 Assay for human Transforming Growth Factor (TGF) (AID 2282967). As to conditions: HepG2 Attagene CIS TGFb reporter, mRNA transcription; actives raise or lower the signal. In a few lines: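 Multiplexed cis-reporter HepG2 system, 24 h treatment; mRNA induction read by fluorescence after RT-PCR and CE; DMSO negative control, bidirectional curve fitting.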

Test [11] is described as follows: ATG_VDRE_CIS: Attagene CIS-FACTORIAL HepG2 Assay for human Vitamin D Receptor Element (VDRE) (AID 2282968). To be noted: HepG2 VDRE cis-reporter transcription, actives raise or lower the signal. Put shortly: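 Readout is VDRE-driven reporter mRNA reflecting endogenous factor activity in human HepG2 cells, sampled 24 h post-dose. Quantification used labelled RT-PCR products separated by capillary electrophoresis; bidirectional analysis relative to DMSO.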

Test [12] addresses X-box-binding protein 1 (Homo sapiens) (UniProt P17861). The test can be described thus: ATG_Xbp1_CIS: Attagene CIS-FACTORIAL HepG2 Assay for human X-box Binding Protein 1 (XBP1) (AID 2282972). As to conditions: HepG2 XBP1 cis-element reporter, Attagene multiplex; actives raise or lower the signal. In a few lines:
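Multiplexed cis-reporter readout in transfected HepG2 liver cells. Exposure lasted 24 hours. Activity in either direction was fitted against DMSO as negative control and baseline.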

Test [13] can be described thus: ATG_M_19_TRANS: Attagene TRANS-FACTORIAL HepG2 Assay for M19 Transcription Factor (Internal Marker) (AID 2282974; active = hit-call score of the fitted dose curve at least 0.9, where 1 is the maximum). To be noted: HepG2 Attagene TRANS-FACTORIAL M19 internal marker reporter. Put shortly: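 Reporter mRNA induction was measured in transfected HepG2 cells 24 h after dosing. Endpoint fitted upward relative to DMSO and serves as a background control within the multiplexed TRANS panel.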

A short description of test [14]: ATG_PPRE_CIS: Attagene CIS-FACTORIAL HepG2 Assay for human Peroxisome Proliferator-activated Response Element (PPRE) (AID 2282958). As to conditions: HepG2 PPRE cis-element reporter, Attagene transcription factor profiling; actives raise or lower the signal. In a few lines: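 In this cell-based multiplex, a PPRE cis element drives a reporter sequence in transiently transfected HepG2 cells. Following 24 h treatment, labeled cDNA amplicons are sized and quantified by capillary electrophoresis, with DMSO defining baseline.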

Test [15] addresses Nuclear receptor subfamily 1 group I member 3 (Homo sapiens) (UniProt Q14994). The test can be described thus: ATG_CAR_TRANS: Attagene TRANS-FACTORIAL HepG2 Assay for human Constitutive Androstane Receptor (CAR) (AID 2282969; active = hit-call score of the fitted dose curve at least 0.9, where 1 is the maximum;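 note: activators raise reporter mRNA above DMSO so AC50 marks induction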). To be noted: HepG2 Attagene TRANS-FACTORIAL CAR reporter. Put shortly:
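Signal is reporter mRNA induction relative to DMSO, measured 24 h after dosing by RT-PCR with fluorescent primer extension and capillary electrophoresis. Human HepG2 liver cells carried transiently transfected chimeric NR-Gal4/GAL4-UAS reporter constructs.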

For test [16], the target named is Estrogen receptor (Homo sapiens) (UniProt P03372). The test can be described thus: ATG_ERa_TRANS: Attagene TRANS-FACTORIAL HepG2 Assay for human Estrogen Receptor alpha (ERa) (AID 2282970; active = hit-call score of the fitted dose curve at least 0.9, where 1 is the maximum). As to conditions: HepG2 Attagene TRANS ERa GAL4 reporter, mRNA. In a few lines:
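Liver-derived HepG2 cells expressing chimeric nuclear receptor-Gal4 proteins from transient transfection were exposed for 24 hours. Gain of reporter mRNA signal versus DMSO, read by capillary electrophoresis of FAM-labelled PCR products, was recorded.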

The nature of test [17]: ATG_GAL4_TRANS: Attagene TRANS-FACTORIAL HepG2 Assay for GAL4 (Internal Marker) (AID 2282976; active = hit-call score of the fitted dose curve at least 0.9, where 1 is the maximum). As to conditions: HepG2 Attagene TRANS GAL4 internal marker reporter. In a few lines: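 First, HepG2 cells were transfected with reporter units under GAL4-UAS control. Next, they were treated with chemical for 24 h. Finally, RNA was reverse-transcribed, PCR-amplified, FAM-labelled and resolved by capillary electrophoresis, with induction scored against DMSO.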

Test [18] concerns the target Glucocorticoid receptor (Homo sapiens) (UniProt P04150). The test can be described thus: ATG_GR_TRANS: Attagene TRANS-FACTORIAL HepG2 Assay for human Glucocorticoid Receptor (GR) (AID 2282978; active = hit-call score of the fitted dose curve at least 0.9, where 1 is the maximum;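 note: activators score as hits since higher reporter transcript over DMSO is fitted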). To be noted: HepG2 Attagene TRANS GR reporter, mRNA transcription. In a few lines: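 Reporter transcript levels, detected by fluorescence after RT-PCR and capillary electrophoresis, served as the endpoint. HepG2 cells bearing transfected GAL4-UAS reporters responsive to NR-GAL4 chimeras were incubated with compound 24 h; DMSO defined baseline.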

The values that follow come from PubChem BioAssay (EPA / NIEHS).

Results filed as inconclusive are left out. Activity calls are given as the source filed them. Rule for the calls, unless noted: active = hit-call score of the fitted dose curve at least 0.9, where 1 is the maximum; inactive = score below 0.9.

Sequence of X-box-binding protein 1 (Homo sapiens) (P17861 whole entry, looked up): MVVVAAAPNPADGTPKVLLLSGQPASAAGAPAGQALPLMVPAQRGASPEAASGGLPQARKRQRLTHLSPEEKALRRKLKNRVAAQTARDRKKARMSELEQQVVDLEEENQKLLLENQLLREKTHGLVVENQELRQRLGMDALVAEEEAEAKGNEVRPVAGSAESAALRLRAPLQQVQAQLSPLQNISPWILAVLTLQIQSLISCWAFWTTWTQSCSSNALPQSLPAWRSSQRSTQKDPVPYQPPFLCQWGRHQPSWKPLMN
Sequence of Signal transducer and activator of transcription 3 (Homo sapiens) (P40763 whole entry, looked up): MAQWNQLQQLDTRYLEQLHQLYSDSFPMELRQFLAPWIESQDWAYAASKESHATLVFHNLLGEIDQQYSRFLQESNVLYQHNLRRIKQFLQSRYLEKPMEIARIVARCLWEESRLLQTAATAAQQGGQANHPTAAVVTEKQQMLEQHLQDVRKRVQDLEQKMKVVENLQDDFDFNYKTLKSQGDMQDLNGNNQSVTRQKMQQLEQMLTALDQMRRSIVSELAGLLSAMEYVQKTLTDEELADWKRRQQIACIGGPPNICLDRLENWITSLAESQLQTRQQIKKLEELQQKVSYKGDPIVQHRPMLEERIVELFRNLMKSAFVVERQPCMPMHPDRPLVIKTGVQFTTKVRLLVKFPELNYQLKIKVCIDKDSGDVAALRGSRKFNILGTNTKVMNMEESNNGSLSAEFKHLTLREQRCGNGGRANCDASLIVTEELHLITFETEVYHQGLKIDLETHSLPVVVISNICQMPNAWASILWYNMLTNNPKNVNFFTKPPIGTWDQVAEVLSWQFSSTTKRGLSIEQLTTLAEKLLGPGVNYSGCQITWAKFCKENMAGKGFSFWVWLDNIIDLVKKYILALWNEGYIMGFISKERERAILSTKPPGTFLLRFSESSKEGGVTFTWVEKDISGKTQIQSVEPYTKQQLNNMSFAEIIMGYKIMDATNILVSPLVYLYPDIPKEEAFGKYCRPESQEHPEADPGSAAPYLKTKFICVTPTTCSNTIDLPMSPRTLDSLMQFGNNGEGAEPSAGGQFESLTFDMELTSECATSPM
Sequence of Estrogen receptor (Homo sapiens) (P03372 whole entry, looked up, the tested form may be a part): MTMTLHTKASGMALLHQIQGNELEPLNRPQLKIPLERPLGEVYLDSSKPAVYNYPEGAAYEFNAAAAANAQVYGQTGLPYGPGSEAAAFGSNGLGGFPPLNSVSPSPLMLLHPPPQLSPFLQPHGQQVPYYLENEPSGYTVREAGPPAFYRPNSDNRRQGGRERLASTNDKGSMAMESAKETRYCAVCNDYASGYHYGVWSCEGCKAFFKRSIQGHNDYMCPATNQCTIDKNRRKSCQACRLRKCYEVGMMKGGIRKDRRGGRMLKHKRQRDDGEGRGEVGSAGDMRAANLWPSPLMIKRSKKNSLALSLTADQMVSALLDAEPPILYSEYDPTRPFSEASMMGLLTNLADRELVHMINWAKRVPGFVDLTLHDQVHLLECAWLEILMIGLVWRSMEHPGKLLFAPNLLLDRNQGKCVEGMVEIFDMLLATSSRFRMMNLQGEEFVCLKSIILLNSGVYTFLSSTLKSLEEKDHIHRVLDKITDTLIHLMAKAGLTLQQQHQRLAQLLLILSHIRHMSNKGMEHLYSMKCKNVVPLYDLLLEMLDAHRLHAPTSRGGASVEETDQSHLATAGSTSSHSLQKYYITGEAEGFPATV
Sequence of Transcription factor Sp1 (Homo sapiens) (P08047 whole entry, looked up): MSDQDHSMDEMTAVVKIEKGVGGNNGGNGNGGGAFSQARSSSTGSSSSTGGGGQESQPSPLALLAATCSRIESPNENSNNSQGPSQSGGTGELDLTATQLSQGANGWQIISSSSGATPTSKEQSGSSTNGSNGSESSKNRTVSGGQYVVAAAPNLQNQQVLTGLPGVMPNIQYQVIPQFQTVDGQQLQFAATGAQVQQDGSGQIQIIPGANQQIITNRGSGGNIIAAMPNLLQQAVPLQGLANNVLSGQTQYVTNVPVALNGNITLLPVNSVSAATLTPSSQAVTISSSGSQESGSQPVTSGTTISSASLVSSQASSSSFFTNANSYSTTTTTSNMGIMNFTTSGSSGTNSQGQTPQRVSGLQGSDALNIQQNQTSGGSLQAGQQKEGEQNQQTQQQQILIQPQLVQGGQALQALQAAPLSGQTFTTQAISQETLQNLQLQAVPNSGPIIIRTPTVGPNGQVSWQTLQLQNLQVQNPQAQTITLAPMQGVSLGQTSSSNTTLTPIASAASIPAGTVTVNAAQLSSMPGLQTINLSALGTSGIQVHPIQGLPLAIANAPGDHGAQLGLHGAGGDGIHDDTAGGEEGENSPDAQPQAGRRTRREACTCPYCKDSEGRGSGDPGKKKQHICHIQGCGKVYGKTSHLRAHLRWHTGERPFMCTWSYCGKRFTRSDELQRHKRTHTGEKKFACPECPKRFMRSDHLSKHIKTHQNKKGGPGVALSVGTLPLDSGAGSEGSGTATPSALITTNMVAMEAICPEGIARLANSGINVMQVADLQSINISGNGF
Sequence of Glucocorticoid receptor (Homo sapiens) (P04150 whole entry, looked up, the tested form may be a part): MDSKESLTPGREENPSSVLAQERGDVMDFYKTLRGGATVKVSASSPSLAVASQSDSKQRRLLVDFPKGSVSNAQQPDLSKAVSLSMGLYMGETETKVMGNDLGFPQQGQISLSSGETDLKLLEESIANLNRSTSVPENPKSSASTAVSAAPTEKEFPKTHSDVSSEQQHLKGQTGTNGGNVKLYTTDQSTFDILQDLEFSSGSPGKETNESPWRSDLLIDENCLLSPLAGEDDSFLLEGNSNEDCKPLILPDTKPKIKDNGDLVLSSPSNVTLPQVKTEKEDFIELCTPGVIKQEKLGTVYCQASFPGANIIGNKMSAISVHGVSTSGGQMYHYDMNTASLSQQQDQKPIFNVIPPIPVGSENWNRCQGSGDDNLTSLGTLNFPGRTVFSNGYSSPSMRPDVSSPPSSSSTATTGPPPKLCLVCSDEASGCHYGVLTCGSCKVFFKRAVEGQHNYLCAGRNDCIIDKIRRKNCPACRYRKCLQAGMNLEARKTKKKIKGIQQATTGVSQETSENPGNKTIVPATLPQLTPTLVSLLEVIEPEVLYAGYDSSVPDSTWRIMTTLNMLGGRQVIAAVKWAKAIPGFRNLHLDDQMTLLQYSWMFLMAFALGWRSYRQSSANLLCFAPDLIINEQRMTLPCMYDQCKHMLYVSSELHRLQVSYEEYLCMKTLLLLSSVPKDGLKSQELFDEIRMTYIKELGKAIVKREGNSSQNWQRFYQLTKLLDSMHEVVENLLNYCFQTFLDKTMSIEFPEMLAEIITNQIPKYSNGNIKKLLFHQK
Sequence of Nuclear receptor subfamily 1 group I member 3 (Homo sapiens) (Q14994 whole entry, looked up, the tested form may be a part): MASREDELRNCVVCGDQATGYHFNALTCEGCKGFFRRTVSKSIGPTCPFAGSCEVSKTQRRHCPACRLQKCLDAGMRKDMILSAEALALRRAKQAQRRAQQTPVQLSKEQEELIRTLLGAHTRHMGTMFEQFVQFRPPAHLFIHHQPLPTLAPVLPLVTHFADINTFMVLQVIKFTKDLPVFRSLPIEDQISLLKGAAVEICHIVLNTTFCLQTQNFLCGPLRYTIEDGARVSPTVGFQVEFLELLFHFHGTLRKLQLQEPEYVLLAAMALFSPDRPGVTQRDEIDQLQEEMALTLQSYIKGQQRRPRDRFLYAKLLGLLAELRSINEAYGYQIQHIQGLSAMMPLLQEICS

For `Cc1[nH]nc2c1N=C(c1ccccc1Cl)c1cc([N+](=O)[O-])ccc1N2`, the AC50 in test [1] was 3.76 µM (active); in test [4] it was 0.357 µM (active); in test [7], 0.288 µM (active); in [8], 3.71 µM (active). Moreover, the outcome in [2], in test [3], in [5], in test [6], in test [9] and in test [10] was inactive. Besides, the result in [11], in [12] and in test [13] was inactive.
As to `Cc1ccc(C(=O)c2ccccc2)cc1`, the AC50 in test [1] was 30.4 µM (active); in [16], 27.8 µM (active). Further, the result in test [14], in test [2], in test [3], in test [7], in test [8] and in test [9] was inactive. The outcome in test [10], in test [11], in [15], in test [12], in test [13] and in [17] was inactive.
In the case of `O=C(O)CCC(F)(F)C(F)(F)C(F)(F)C(F)(F)C(F)(F)C(F)(F)F`, the call in [1], in test [14], in [2], in test [3], in test [6] and in test [7] was inactive. In addition, the outcome in test [8], in test [9], in test [10], in test [11], in test [12] and in test [13] was inactive. Moreover, the call in [17] and in test [18] was inactive. Also, the AC50 in test [16] was 46.1 µM (active).
As to `CC1COCc2cc3c(cc21)C(C)(C)C(C)C3(C)C` (configuration not stated), the AC50 in test [1] is 1.23 µM (active); in test [2], 164 µM (active); in test [3] it was 73.2 µM (active); in [4] it was 100 µM (active); in [6], 176 µM (active); in test [7] it was 168 µM (active). The AC50 is 144 µM (active) in test [9], 50.7 µM (active) in test [11], 11.8 µM (active) in test [16] and 73.4 µM (active) in test [12]. For the same molecule, the result in test [5], in test [8], in [10], in [15] and in test [18] was inactive.
